Among the data in PubChem BioAssay are composite z-score, composite Z-score and z-score values, retold here.

One assay addresses Albumin (Bos taurus) (UniProt P02769). The experiment in a line: compounds binding labelled BSA control protein – biochemical, small-molecule microarray, Alexa647 label, 635/667 nm fluorescence, artefact control for SMM control protein annotation, profiling panel (AID 1118).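 Further: score merges 667 nm emission intensity and signal-to-noise per printed compound spot.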 To be noted: BSA-A647 binding, fluorescence 635 nm, higher = more signal.
Assay [1] can be described thus: probe aXIP binding to arrayed compounds – biochemical, NeuroSMM set, 635/667 nm fluorescence, primary screen (AID 1119).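 Further: probe is the protein aXip251-270 applied at 1 µg/mL to compound-printed slides; binding of probe to printed compounds measured as 667 nm fluorescence plus signal to noise.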 To be noted: small-molecule microarray, higher = more signal, called active from +8 up or from −8 down.
A short description of assay [2]: probe aNOTCH3 binding on compound microarray – biochemical, small-molecule microarray, 635/667 nm fluorescence, primary screen (AID 1120).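 Further: probe is a biotin-tagged antibody raised against NOTCH3 rather than NOTCH3 protein; score merges spot fluorescence near 667 nm with spot signal to noise.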 To be noted: higher = more signal.
Assay [3] in a line: probe aNOTCH2 binding on compound microarray – biochemical, small-molecule microarray, 635/667 nm fluorescence, primary screen (AID 1121).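 Further: score merges feature fluorescence read at 667 nm with its signal to noise.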 To be noted: higher = more signal.
Assay [4] addresses Carbonic anhydrase 2 (Homo sapiens) (UniProt P00918). Briefly: compounds binding carbonic anhydrase 2 – biochemical, small-molecule microarray, Alexa647-labelled CAII, profiling panel (AID 1122). To be noted: CAII-A647 binding fluorescence, higher = more signal.
Assay [5] is described as follows: COS7 lysate on small-molecule microarray, probe aHis, 635 nm (AID 1123).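 Further: z-score combines 667nm fluorescence intensity with signal-to-noise per printed compound spot.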 To be noted: COS7 cell lysate, fluorescence, higher = more signal.
Assay [6] can be described thus: probe aLAP1 signal on lysate-treated microarray – cell lysate, small-molecule microarray, COS7 lysate, primary screen (AID 1124).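 Further: lysate comes from COS7 cells expressing LAP1 and is applied at 0.3 µg/mL; score merges spot fluorescence near 667 nm with signal-to-noise over triplicate slides.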 To be noted: probe aLAP1, fluorescence, higher = more signal.
Another assay relates to Sam68 (KHDRBS1). Briefly: compounds binding KHDRBS1 protein – biochemical, small-molecule microarray, 635 nm fluorescence, primary screen (AID 1125).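 Further: score merges 667 nm channel intensity with signal to noise over triplicate slides.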 To be noted: higher = more signal.
Assay [7] deals with Chordin-like protein 2 (CHRDL2). Briefly: compounds binding chordin-like 2 – biochemical, small-molecule microarray, 635 nm fluorescence, primary screen (AID 1126).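 Further: printed compound slides probed with Chrdl2 protein at 4 µg/mL for 1 h at 4 C; score merges 667 nm emission intensity with signal to noise over three replicate slides.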 To be noted: fluorescence 635 nm, higher = more signal.
Assay [8] concerns the target Concanavalin-A (Canavalia ensiformis) (UniProt P02866). Briefly: compounds binding concanavalin A lectin – biochemical, small-molecule microarray, Alexa647 label, 635 nm, artefact control for SMM control protein annotation, primary screen (AID 1127).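 Further: z combines 667 nm emission intensity with signal-to-noise across three replicate slides.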 To be noted: ConA-A647 binding fluorescence, higher = more signal.
The nature of assay [9]: compounds binding Alexa647 anti-His antibody – biochemical, small-molecule microarray, 635 nm fluorescence, artefact control for SMM control protein annotation, primary screen (AID 1128).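 Further: score merges feature fluorescence with signal-to-noise for each printed compound spot.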 To be noted: higher = more signal.
Assay [10] has as its system Human papillomavirus type 1a E7 protein (residues 1-88). Briefly: HPV1a E7 small-molecule binders, primary screen, biochemical, small-molecule microarray, residues 1-88, 635 nm (AID 1129). To be noted: small-molecule microarray binding, fluorescence 635 nm; higher = more signal.
The target of assay [11] is Focal adhesion kinase 1 (Homo sapiens) (UniProt Q05397). The experiment in a line: PTK2 protein binding on printed compound slides – biochemical, small-molecule microarray, 635/667 nm fluorescence, BSA, DTT, primary screen (AID 1130).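 Further: composite of spot emission at 667 nm and signal to noise over triplicate slides.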 To be noted: 635 nm fluorescence, higher = more signal.
Focal adhesion kinase 1 (Homo sapiens), sequence (Q05397 whole entry, looked up): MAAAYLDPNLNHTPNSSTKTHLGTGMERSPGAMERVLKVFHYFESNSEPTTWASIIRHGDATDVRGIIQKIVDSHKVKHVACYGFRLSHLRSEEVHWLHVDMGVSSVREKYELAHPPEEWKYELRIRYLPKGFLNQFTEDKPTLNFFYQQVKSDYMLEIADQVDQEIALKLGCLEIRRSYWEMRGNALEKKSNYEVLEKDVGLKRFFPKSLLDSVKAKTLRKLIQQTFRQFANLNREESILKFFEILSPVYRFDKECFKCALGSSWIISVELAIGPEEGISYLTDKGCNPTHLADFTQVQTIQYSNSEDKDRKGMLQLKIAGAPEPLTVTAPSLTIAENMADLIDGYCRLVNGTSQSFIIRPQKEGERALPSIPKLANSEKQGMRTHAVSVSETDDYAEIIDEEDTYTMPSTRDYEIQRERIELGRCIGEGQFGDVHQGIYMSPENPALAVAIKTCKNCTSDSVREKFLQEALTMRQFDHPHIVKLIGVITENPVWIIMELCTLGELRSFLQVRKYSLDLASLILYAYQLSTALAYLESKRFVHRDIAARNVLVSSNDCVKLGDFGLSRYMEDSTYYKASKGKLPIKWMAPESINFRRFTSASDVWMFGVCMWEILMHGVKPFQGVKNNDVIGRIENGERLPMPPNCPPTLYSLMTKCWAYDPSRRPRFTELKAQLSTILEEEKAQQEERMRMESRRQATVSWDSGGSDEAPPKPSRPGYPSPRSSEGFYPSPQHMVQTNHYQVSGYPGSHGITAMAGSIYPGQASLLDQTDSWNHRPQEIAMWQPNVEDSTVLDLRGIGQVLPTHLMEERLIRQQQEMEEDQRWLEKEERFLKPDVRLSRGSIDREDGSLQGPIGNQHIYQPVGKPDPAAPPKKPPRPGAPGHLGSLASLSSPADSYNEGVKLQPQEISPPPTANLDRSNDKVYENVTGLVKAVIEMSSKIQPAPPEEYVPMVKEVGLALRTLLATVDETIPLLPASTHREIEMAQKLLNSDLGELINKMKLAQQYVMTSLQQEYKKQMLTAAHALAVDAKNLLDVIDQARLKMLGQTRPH
The test system of assay [12] is Fibrinogen (Alexa647-labelled). The experiment in a line: Alexa647-fibrinogen binding to printed small molecules – biochemical, small-molecule microarray, 635/667 nm fluorescence, artefact control for SMM control-protein annotation, profiling panel (AID 1131).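 Further: z-score merges 667 nm fluorescence with per-spot signal-to-noise over triplicate slides.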 To be noted: fibrinogen-A647 binding fluorescence, higher = more signal.
Assay [13] deals with Follistatin (Homo sapiens) (UniProt P19883). Briefly: FST protein binding to printed compounds – biochemical, small-molecule microarray, 635/667 nm fluorescence, primary screen (AID 1132). To be noted: 635 nm fluorescence, higher = more signal.
Follistatin (Homo sapiens), sequence (P19883 whole entry, looked up): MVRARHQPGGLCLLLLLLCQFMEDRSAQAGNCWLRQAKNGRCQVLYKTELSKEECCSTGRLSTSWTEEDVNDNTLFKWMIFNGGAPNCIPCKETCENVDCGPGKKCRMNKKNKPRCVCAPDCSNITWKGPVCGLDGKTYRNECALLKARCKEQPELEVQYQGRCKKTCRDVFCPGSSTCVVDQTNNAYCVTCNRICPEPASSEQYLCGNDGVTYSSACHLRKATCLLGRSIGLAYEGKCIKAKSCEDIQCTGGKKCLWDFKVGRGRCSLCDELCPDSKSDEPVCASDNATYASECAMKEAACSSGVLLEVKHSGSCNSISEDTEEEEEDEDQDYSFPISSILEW
Assay [14] deals with Fibroblast growth factor 2 (Homo sapiens) (UniProt P09038). The experiment in a line: basic fibroblast growth factor binding to printed compounds – biochemical, small-molecule microarray, 635/667 nm fluorescence, primary screen (AID 1133). To be noted: FGF2, fluorescence 635/667, higher = more signal.
Fibroblast growth factor 2 (Homo sapiens), sequence (P09038 whole entry, looked up): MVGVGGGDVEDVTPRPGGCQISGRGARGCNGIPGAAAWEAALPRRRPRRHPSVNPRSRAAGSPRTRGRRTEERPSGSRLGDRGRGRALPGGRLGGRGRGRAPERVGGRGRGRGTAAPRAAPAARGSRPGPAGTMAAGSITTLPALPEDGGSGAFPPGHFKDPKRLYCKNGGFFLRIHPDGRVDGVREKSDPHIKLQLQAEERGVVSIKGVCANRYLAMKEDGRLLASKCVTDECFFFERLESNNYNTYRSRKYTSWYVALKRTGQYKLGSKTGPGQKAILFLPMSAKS
Assay [15] is described as follows: JC-1 mitochondrial potential readout, lung cancer cells – cell-based, A549, JC-1 fluorescence, basal, 24 h, 100 nL, profiling panel (AID 1138).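 Further: A549 lung adenocarcinoma cells under basal conditions with no added stimulus; test concentration not given here.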 To be noted: higher = more signal.
For a further assay, the system named is Lefty1. The experiment in a line: Lefty1 protein binding to printed compounds – biochemical, small-molecule microarray, 635/667 nm fluorescence, primary screen (AID 1139). To be noted: fluorescence 635/667, higher = more signal.
The test system of assay [16] is wheat germ agglutinin (Triticum aestivum), Alexa647-labelled. The experiment in a line: Alexa647-WGA lectin binding to printed small molecules – biochemical, small-molecule microarray, 635/667 nm fluorescence, artefact control for SMM control-protein annotation, profiling panel (AID 1140).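 Further: score merges 667 nm feature emission with signal to noise over triplicate slides.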 To be noted: WGA-A647 binding, 635 nm fluorescence, higher = more signal.
Assay [17] deals with Luciferin 4-monooxygenase (Photinus pyralis) (UniProt P08659). The experiment in a line: inhibition of purified Photinus pyralis luciferase – biochemical, luminescence, purified enzyme, 2006 set, primary screen (AID 1141).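 Further: cell-free assay with purified firefly luciferase at 100 ng per well in PBS; test concentration not given here.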 To be noted: purified firefly luciferase, SteadyGlo luminescence, 30 min; higher = more signal, called active from +8 up or from −8 down.
Luciferin 4-monooxygenase (Photinus pyralis), sequence (P08659 whole entry, looked up): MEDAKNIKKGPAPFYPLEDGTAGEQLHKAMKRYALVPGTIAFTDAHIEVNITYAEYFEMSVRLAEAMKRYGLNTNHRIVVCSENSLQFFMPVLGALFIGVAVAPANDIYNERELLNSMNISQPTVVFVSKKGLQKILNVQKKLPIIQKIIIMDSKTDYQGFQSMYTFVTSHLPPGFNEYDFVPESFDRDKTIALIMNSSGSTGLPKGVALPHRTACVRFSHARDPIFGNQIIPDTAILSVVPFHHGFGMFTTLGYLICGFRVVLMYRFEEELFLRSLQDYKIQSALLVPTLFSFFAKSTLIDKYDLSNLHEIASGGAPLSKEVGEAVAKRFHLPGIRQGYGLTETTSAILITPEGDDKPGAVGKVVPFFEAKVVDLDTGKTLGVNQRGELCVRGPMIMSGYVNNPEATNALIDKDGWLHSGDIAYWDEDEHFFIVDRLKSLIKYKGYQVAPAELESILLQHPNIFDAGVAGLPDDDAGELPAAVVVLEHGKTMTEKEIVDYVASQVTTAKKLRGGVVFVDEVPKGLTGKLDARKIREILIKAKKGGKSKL

Calls of active or inactive are those of the source.

Concanavalin-A (Canavalia ensiformis), sequence (P02866 whole entry, looked up): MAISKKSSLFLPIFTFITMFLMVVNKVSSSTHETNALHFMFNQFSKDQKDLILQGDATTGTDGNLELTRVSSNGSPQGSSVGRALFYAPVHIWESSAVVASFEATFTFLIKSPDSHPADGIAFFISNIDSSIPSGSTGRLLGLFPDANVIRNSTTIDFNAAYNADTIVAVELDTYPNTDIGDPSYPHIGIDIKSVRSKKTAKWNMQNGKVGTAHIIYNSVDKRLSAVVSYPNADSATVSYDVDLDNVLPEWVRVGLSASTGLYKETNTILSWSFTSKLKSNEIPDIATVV
Albumin (Bos taurus), sequence (P02769 whole entry, looked up): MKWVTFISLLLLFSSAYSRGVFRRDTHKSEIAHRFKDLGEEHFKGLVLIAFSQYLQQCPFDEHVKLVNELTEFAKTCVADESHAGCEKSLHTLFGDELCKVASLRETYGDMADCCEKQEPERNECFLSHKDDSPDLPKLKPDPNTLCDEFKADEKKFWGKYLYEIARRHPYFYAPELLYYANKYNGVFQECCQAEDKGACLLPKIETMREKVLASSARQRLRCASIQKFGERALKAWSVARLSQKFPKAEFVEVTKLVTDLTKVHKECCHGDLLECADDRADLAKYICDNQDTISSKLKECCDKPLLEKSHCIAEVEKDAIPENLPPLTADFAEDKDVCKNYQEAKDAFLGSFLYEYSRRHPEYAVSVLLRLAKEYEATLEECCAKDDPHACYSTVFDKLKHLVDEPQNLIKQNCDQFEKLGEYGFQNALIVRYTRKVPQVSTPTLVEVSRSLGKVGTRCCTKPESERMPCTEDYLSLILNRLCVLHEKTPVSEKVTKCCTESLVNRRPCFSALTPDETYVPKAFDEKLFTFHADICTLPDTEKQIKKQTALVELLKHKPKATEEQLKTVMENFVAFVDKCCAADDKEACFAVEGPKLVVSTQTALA

Consider `[N-]=[N+]=Nc1ccccc1C[C@@]1(C(=O)NCC(O)CO)N=C(c2ccc(OCCCO)cc2)O[C@@H]1c1ccccc1N=[N+]=[N-]` (stereo not given in full), for which the composite z-score with Albumin (Bos taurus) worked out at 0.874; in assay [2], 0.204; in assay [3] it was 0.0124; in assay [4], 0.78; in [5] it was 2.25; in assay [6], 1.26. Further, the composite z-score with Sam68 (KHDRBS1) is 1.12; in [7] it was -0.802; in assay [8], 0.902; in assay [9] it was 1.85; in [10], 1.18; in assay [11], 1.03. For the same molecule, the composite z-score is 0.79 in assay [12]; 0.14 in assay [13]; -0.491 in assay [14]; -0.19 in the assay with Lefty1; 1.13 in assay [16]. Besides, the composite Z-score in [1] was -0.213 (inactive). The z-score was -2.28 in assay [15] and -4.27 (inactive) in [17].
For the molecule `C=C1C(=O)C=C2CN(C(=O)c3ccccc3)[C@@](Cc3ccc(F)cc3)(C(=O)OC)[C@@H]12`, the composite z-score with Albumin (Bos taurus) worked out at 1.03; in assay [2] it was 0.693; in [3], 0.009; in assay [4] it was 0.5; in assay [5] it was 2.76; in assay [6] it was 0.942. Further, the composite z-score in the assay on Sam68 (KHDRBS1) was 1.34; in assay [7], -0.775; in [8], 1.14; in assay [9], 1; in assay [10], 1.18; in assay [11] it was 0.69. The composite z-score in assay [12] was 1.03; in [13], 1.25; in assay [14] it was -0.234; in the assay with Lefty1, -0.384; in [16], 0.872. Besides, the composite Z-score in assay [1] was 0.114 (inactive). Also, the z-score was -3.17 in assay [15] and -25.6 (active) in assay [17].
For `CCOC(=O)C1=CCC(c2ccncc2)N(S(=O)(=O)c2ccc(C)cc2)C1` (stereo not given), the composite z-score in the assay with Albumin (Bos taurus) was 0.924; in [2], 0.191; in assay [3], -0.0621; in assay [4], 0.702; in assay [5], 2.6; in [6], 1.05. The composite z-score was determined as 1.3 in the assay with Sam68 (KHDRBS1); 0.192 in [7]; 0.786 in assay [8]; 0.871 in [9]; 1.25 in assay [10]; 1.5 in assay [11]. Further, the composite z-score in [12] was 1.01; in assay [13], 0.844; in assay [14] it was 0.454; in the assay on Lefty1 it was 0.353; in assay [16], 0.829. The composite Z-score in [1] was 0.525 (inactive). In addition, the values for the z-score in [15] and in assay [17] were -0.497 and -0.786 (inactive), respectively.
In the case of `COc1ccc(CCNC(=O)[C@@H]2c3ccccc3C(=O)N(Cc3cc(F)cc(C(F)(F)F)c3)[C@H]2c2ccc(CO)cc2)cc1`, the composite z-score was -0.0885 in the assay with Albumin (Bos taurus); 0.249 in assay [2]; 0.207 in assay [3]; 0.753 in assay [4]; 2.1 in assay [5]; 1.51 in assay [6]. Moreover, the composite z-score in the assay on Sam68 (KHDRBS1) came out at 1.03; in assay [7] it was 0.0818; in assay [8], 0.198; in assay [9], 0.634; in assay [10], 0.544; in [11], 0.137. Moreover, the composite z-score is 0.227 in assay [12]; 1 in [13]; 0.409 in assay [14]; -0.192 with Lefty1; 0.871 in [16]. Further, the composite Z-score in assay [1] is -0.795 (inactive). For the same molecule, the z-score in [15] is 3.34; in assay [17], -1.13 (inactive).
Take `CC(=O)NCCCC[C@@H]1NC(=O)[C@H]2C[C@@H](C(=O)NCCCCCN)[C@@H](c3ccc(O)cc3)N2C1=O`: the composite z-score with Albumin (Bos taurus) is 0.675; in [2], -0.0677; in assay [3] it was -0.0706; in [4], 0.413; in [5], 1.1; in assay [6], -0.15. The composite z-score in the assay with Sam68 (KHDRBS1) is 1.21; in [7] it was 0.851; in [8], 0.966; in [9], 2.49; in assay [10], 1.21; in assay [11], 0.948. Moreover, the composite z-score is 0.653 in [12]; 1.12 in assay [13]; 1.13 in assay [14]; 0.944 in the assay on Lefty1; 0.773 in assay [16]. For the same molecule, in assay [1], the composite Z-score is 0.0898 (inactive). For the same molecule, the z-score in assay [15] is -0.109; in [17] it was 0.148 (inactive).
Consider `C=CCC(OC(C)=O)[C@@H]1[C@@H](N(Cc2cccc3ccccc23)C(=O)c2ccc(C)cc2)c2cc(OCCCO)ccc2N1C(=O)Cc1ccc2ccccc2c1` (stereo not given in full), for which the composite z-score in the assay with Albumin (Bos taurus) was 0.706; in assay [2] it was -0.0044; in [3] it was -0.149; in assay [4] it was 0.15; in assay [5] it was 0.738; in assay [6], -0.0124. Further, the composite z-score in the assay on Sam68 (KHDRBS1) was -1.29; in assay [7], 0.0854; in assay [8], -0.0292; in [9], -0.2; in assay [10] it was -0.0179; in assay [11] it was 0.358. For the same molecule, the composite z-score in assay [12] is 0.535; in [13], 0.142; in assay [14], -0.0243; with Lefty1 it was -0.136; in assay [16] it was -0.0836. The composite Z-score in [1] is -0.758 (inactive). Also, the values for the z-score in [15] and in assay [17] were 1.62 and -0.667 (inactive), respectively.
